Hits are enriched below; roughly 2.4% of the tested compounds scored in any of these assays.
D2 antagonist = antagonists of human D2 dopamine receptor; P14416; inhibition, % at 10 µM; AID 485344; actives 2% (n = 340,000); HEK293 TREx D2 cells, calcium flux, dopamine EC80; in the data active = inhibition above about 30%; inactive = below that, where a call was filed; note: 0% is about no effect
Target sequence (P14416 whole entry, looked up): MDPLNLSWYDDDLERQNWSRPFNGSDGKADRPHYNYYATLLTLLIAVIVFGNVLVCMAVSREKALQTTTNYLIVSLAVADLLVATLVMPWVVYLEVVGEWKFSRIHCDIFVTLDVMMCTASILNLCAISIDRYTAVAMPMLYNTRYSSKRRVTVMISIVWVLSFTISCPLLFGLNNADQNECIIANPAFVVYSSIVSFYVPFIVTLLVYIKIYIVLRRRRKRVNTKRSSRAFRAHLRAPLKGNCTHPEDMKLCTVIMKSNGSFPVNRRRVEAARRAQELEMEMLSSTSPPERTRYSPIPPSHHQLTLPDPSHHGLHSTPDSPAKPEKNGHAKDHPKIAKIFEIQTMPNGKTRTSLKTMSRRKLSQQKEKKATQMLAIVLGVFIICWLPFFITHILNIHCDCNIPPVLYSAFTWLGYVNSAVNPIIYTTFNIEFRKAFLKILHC
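Overnight-induced (tetracycline, 30 C) HEK293 T-REx cells carrying force-coupled D2 receive a no-wash calcium dye, then compound, then EC80 dopamine at 180 s; signals are read kinetically throughout.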
D2 PAM-1 = D2 dopamine receptor (human) potentiation | P14416 | HEK293 T-REx D2, calcium flux, EC20 dopamine potentiation | potentiation, % at 10 µM | actives 0.34% (n = 340,000);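 active = potentiation over 3 SD above the plate norm, cut at about 30% in these data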; note: 0% is about no effect
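Tetracycline-induced Hek293 Trex D2 cells, force-coupled to calcium, loaded with no-wash calcium dye. Compound added with 180 s kinetic read for agonism, then EC20 dopamine and a further 180 s read for potentiation.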
D2 PAM-2 = human D2 receptor positive allosteric modulation | P14416 | DiscoveRx D2 beta-arrestin cells, luminescence, 90 min; 100% = 57 uM dopamine signal | potentiation, % (test concentration not listed) | actives 0.23% (n = 360,000) | AID 624464; in the data active = potentiation above about 50%; inconclusive = mostly about 30% to 49%
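PathHunter D2 cells, attached overnight at 37 deg C, received compound in DMSO plus dopamine at EC20 (50 nM final) for 90 min at 37 deg C. Beta-arrestin recruitment was read as luminescence after 1 h with detection reagent at ambient temperature.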
D2 ag-1 = human D2 receptor agonism in beta-arrestin assay; AID 624465; P14416; DiscoveRx PathHunter D2 beta-arrestin, luminescence, 90 min; 100% = 57 uM dopamine signal; activation, % (no concentration beside the values); actives 0.084% (n = 360,000); in the data active = activation above about 40%; inconclusive = between about 15% and that limit
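Agonist mode: compounds alone added to overnight-plated D2 PathHunter cells for 90 min at 37 C, with 57 uM final dopamine (EC100) defining full response. Beta-arrestin recruitment detected by chemiluminescent reagent, read after 1 h at ambient temperature.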
D2 ag-2 = D2 dopamine receptor (human) agonism; actives 0.53% (n = 340,000); HEK293 T-REx D2 cells, calcium flux agonist mode; activation, % at 2 µM; AID 485358; P14416;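 active = activation over 3 SD above normal in the single-dose calcium agonist read, cut at about 30% in these data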; note: 0% is about no effect
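Agonism scored from kinetic calcium signal (1 read/sec, 180 s) following compound pin transfer, after a 10 s baseline. Cells: HEK293 Trex line expressing inducible D2 receptor coupled to calcium, dye-loaded after overnight culture at 30 C.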
The depositor's hits bear a star; ? = inconclusive; nt = no result shown.

SMILES	D2 antagonist	D2 PAM-1	D2 PAM-2	D2 ag-1	D2 ag-2
COc1ccc(NC(=O)c2cnc(SC)nc2C)c(OC)c1	38*	19	0	-1	1
CCOC(=O)C1=C[C@@H](C(C)(C)C)N(S(=O)(=O)c2ccc(C)cc2)[C@H]1c1cccc(Cl)c1	nt	nt	-2	-5	nt
CC(=O)Nc1cc[n+](C(C)C(=O)c2ccccc2)cc1 (stereo unspecified)	5	-10	-5	-7	2
COc1cc2cc(C)c(SCC(=O)N3CCN(C(=O)c4ccco4)CC3)nc2cc1OC	-2	12	7	-14	0
Cc1ccc(N2C(=O)C3C4C=CC(C4)C3C2=O)cc1 (stereo unspecified)	0	51*	-4	-3	1
CC1CCCN(CCCOc2ccc(Br)cc2Cl)C1 (stereo unspecified)	36*	-22	-11	-6	0
CCCCOc1ccc(C(=O)N(C)CC(=O)Nc2ccc(C)cc2)cc1	55*	0	-12	-2	-1
O=C(Cn1c2ccc(F)cc2c2nc3n(c(=O)c21)CCS3)Nc1ccc(Cl)cc1F	-8	7	-10	1	0
CC(C)C(C(=O)Nc1ccccc1)N1C(=O)c2ccccc2C1=O (stereo unspecified)	-9	-7	-2	-6	0
COc1c(C)cc(Br)cc1C(=O)O	40*	-9	-5	-1	1
C=CC1CN2CCC1CC2C(O)c1ccnc2ccc(OC)cc12 (stereo unspecified)	nt	nt	-48	-3	nt
CCN(c1ccccc1)S(=O)(=O)c1nnc(NC(=O)c2ccccc2)s1	nt	nt	nt	nt	1
COc1ccc(/C=C\c2onc(C)c2S(=O)(=O)N2CCC(C(=O)Nc3ccc(Cl)cc3)CC2)cc1	nt	-3	nt	nt	1
COc1ccccc1-c1c(C)[nH]n2c(=O)c(Cc3ccccc3)c(C)nc12	54*	-22	-17	0	0
Cc1cc(Nc2ccc(F)cc2)n2c(nc3ccccc32)c1C#N	nt	12	nt	nt	2
C1CNCCNCCCNCCNC1	46*	-1	nt	nt	-1
O=C1C(=O)N(Cc2cccnc2)C(c2cccc([N+](=O)[O-])c2)/C1=C(\O)c1ccc2c(c1)OCCO2 (stereo unspecified)	2	2	-6	2	1
Cc1cc(=O)[nH]c(SCC(=O)N2CCCC2)n1	nt	nt	-5	-6	nt
N/C(=N\OC(=O)c1ccc2c(c1)OCO2)c1cccc(Br)c1	-2	-4	106*	?	0
O=c1c2nncn2c2cc(C(F)(F)F)ccc2n1CCNc1ncc(C(F)(F)F)cc1Cl	-15	-4	-2	-5	-2
CCOC(=O)C1(C)CCN1C(=O)c1cccs1 (stereo unspecified)	nt	nt	-11	-3	nt
CCc1ccccc1NC(=O)Nc1c[nH]c(=O)[nH]c1=O	nt	0	nt	nt	1
Cc1ccc(-c2c3c(nc4sc(C(N)=O)c(N)c24)CCCC3)o1	-7	-13	-5	0	31*
S=c1[nH]nc(Cc2c[nH]c3ccccc23)o1	41*	1	15	1	1
O=C(Nc1ccccc1-c1ccccc1)NC1CC2CCCC(C1)N2Cc1ccc(F)cc1 (stereo unspecified)	52*	-25	-25	-1	0
SMILES	D2 antagonist	D2 PAM-1	D2 PAM-2	D2 ag-1	D2 ag-2
COc1ccc(OCC(=O)OCC(=O)NCc2ccco2)cc1	2	-5	-5	-4	1
COc1cccc(C(=O)NNC(=O)c2ccccc2)c1	2	6	-3	2	0
CCCCn1c(N)c(N(CC)C(=O)c2cccc(F)c2)c(=O)[nH]c1=O	-2	-3	-4	-5	4
Cc1coc2c(C)c3oc(=O)c(CCC(=O)NCCCN4CCOCC4)c(C)c3cc12	-11	3	-49	-3	0
CCC(c1nnnn1C1CCCC1)N1CCN(c2ccccc2)CC1 (stereo unspecified)	52*	nt	-8	1	2
CC(=O)Nc1cccc(C(=O)/C=C/c2ccc(N(C)C)cc2)c1	35*	-3	?	6	86*
COc1ccc(C(CNC(=O)C(C)Oc2ccc(Br)cc2)N2CCCC2)cc1 (stereo unspecified)	41*	-35	-28	-7	0
CC(C)(C)NC(=O)CN(Cc1ccc2c(c1)OCO2)C(=O)CCC(=O)Nc1nccs1	11	14	-2	-3	0
Cc1cc(C)cc(NC(=O)CSc2ccc(-c3ccccn3)nn2)c1	-2	2	-19	3	-1
O=C(COc1ccc(S(=O)(=O)N2CCOCC2)cc1Cl)NCc1ccccn1	25	34*	1	1	1
COc1ccccc1CNS(=O)(=O)c1ccc2c(c1)oc(=O)n2C	-2	-6	0	2	1
COc1ccc(NC(=O)c2cc3c(=O)n4ccccc4nc3n2C)cc1OC	-8	35*	2	4	0
COc1ccccc1NS(=O)(=O)c1cccc(C(=O)NCC(c2ccco2)N2CCCC2)c1 (stereo unspecified)	63*	-27	-23	1	1
CCc1ccc(OCC(=O)NNC(=O)c2ccc(NC(=O)C3CC3)cc2)cc1	31*	6	-14	3	0
Cn1c(CCN2CCCC2)nc2cc(NS(=O)(=O)c3ccc(F)cc3)ccc21	nt	nt	-42	-1	nt
COc1cccc(OC)c1C(=O)NCCSC1CCCCC1	41*	-6	2	1	-2
CC(=O)NC(CC(=O)NC(C)c1ccc(Cl)cc1Cl)c1ccccc1 (stereo unspecified)	34*	-5	-16	-1	-5
CC(=O)c1c(O)cc(O)cc1O	nt	nt	-15	-7	nt
COCCCn1c(=S)[nH]c2sc3c(c2c1=O)CCCS3	0	5	-3	-2	-3
O=C(CN1C(=O)C(c2ccc(F)cc2)=NC12CCCCCC2)Nc1ccc(F)c(Cl)c1	nt	9	nt	nt	0
CSc1ccc(CN2CCC(CO)(CCOc3ccccc3)CC2)cc1	51*	-18	-82	1	1
COc1cccc2c1[C@@H]1CN(CCCCn3c(=O)[nH]c4c(sc5ncc(-c6ccccc6)nc54)c3=O)C[C@@H]1CO2	56*	-19	-35	-5	2
CCOC(=O)c1c(C)oc2c1c(C(c1ccccc1)N1CCOCC1)c(O)c1ccccc12 (stereo unspecified)	57*	-3	?	-2	-2
CC(C)(C)NC(=O)C1c2ccccc2Oc2ccccc21	47*	12	7	-4	0
CCNC(=S)NC1CC2CCCC(C1)N2Cc1ccc(C)cc1 (stereo unspecified)	82*	-20	-76	-3	1
CCCS(=O)(=O)NC(=O)C1(C)CCN(C(=O)COc2ccc(Cl)cc2Cl)C1 (stereo unspecified)	nt	nt	60*	14	nt

High-throughput results (PubChem BioAssay)
